# In the library only some 3.3% were active in any assay of this set; here they are far more common.
# Arbovirus inh – antivirals against arbovirus infection, primary screen, cell-based, full library, 10K replicate subset | 0.37% of 200,000 active | inhibition, % at 10 µM | AID 1251, 2008 | arbovirus infection cell-based antiviral screen; in the data active means inhibition above about 30%
# PERK inh – block of dimerizer-induced PERK translation repression, primary screen, PERK inhibitor project, CHO PERK-DD cells, SEAP luminescence, HTS; CHO PERK-DD fusion, SEAP luminescence translation reporter; AID 1416, 2008; 0.17% of 220,000 active; inhibition, % at 5.6 µM;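 active means inhibition above the mean inhibition of all tested compounds plus 3 SD, set separately per screening campaign, cut at about 2.9% in these data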;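 further: PERK kinase domain activated by AP20187 dimerizer at 100 nM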
# WT yeast gro inh – growth inhibition of WT strain, primary screen, mitochondrial fusion inhibitor project, WT and mutant strains, chemical genetic | inhibition, % at 10 µM | 2.1% of 190,000 active | mitochondrial fusion phenotypic screen | AID 1362, 2008; in the data active means inhibition above about 58%; tested in S. cerevisiae
# ROMK primary – ROMK potassium channel modulators, primary screen, cell-based, thallium flux, MLSMR library. ATP-sensitive inward rectifier potassium channel 1 (Homo sapiens), P48048. 2% of 130,000 active. B-score at 10 µM. Tet-inducible ROMK, thallium flux fluorescence; actives lie on both sides. AID 1918, 2009;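 active means signal ratio slope over the read window, or its plate-corrected B-score, at least 3 SD from the plate mean, either direction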;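 further: B-score of the F/F0 ratio slope over 7 to 12 s after thallium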
# Hits are given with their value; 0 = inactive; - = no result shown.
SMILES,Arbovirus inh,PERK inh,WT yeast gro inh,ROMK primary
Cc1cc(NC(=O)Nc2cccc([N+](=O)[O-])c2)no1,0,0,0,0
COc1ccc2nc(NC(=O)C3CCN(S(=O)(=O)c4cnc[nH]4)CC3)sc2c1,0,0,0,-
C=CCn1c(SCC(=O)Nc2ccc3c(c2)CCC3)nnc1-c1cccs1,0,0,70,0
COc1cc(/C=C2\SC(=S)N(NS(=O)(=O)c3ccc(C)cc3)C2=O)ccc1O,-,0,-,-
COc1cc(-c2ccc(NC(=O)NC3CC3)c(OC)c2)ccc1NC(=O)NC1CC1,-,0,-,-
O=C(Nc1nc2ccccc2n1CCOc1ccccc1)c1ccco1,0,0,0,-
O=C1S/C(=C\c2ccc(O)c([N+](=O)[O-])c2)C(=O)N1Cc1cccc([N+](=O)[O-])c1,0,0,86,-
CCOc1ccc2nc(NC(=O)C3CCN(S(=O)(=O)c4cnc[nH]4)CC3)sc2c1,30,0,0,-
CCN(CC)CCNC(=O)c1ccc(Sc2ccc(Cl)cc2)c(NC(C)=O)c1,0,0,0,0
O=C(c1ccc(COc2ccccc2Br)o1)N1CCN(c2ccccn2)CC1,0,0,0,-
O=C(O)Cc1cn(Cc2ccc(F)cc2)c2ccccc12,0,0,0,0
CN(C)CC(c1ccccc1)c1ccccc1,-,4.3,-,-
Cc1ccc(Cn2ncc3c(N4CCN(c5ccccc5C)CC4)ncnc32)cc1,0,0,64.9,-
O=C(CCCOc1ccc(Cl)cc1Cl)N1CCc2ccccc2C1,0,0,80,-
N#CC1=C(N)SC(N)=C(C#N)C1c1c(Cl)cccc1Cl,0,0,63,0
CCC(C)(C)NC(=S)Nc1ccccc1C,0,0,0,0
Cn1nc(C(=O)Nc2nc3ccc(S(C)(=O)=O)cc3s2)ccc1=O,0,0,0,0
C/C(N)=C(/C#N)C(=O)COC(=O)c1cc(S(=O)(=O)N2CCCCC2)ccc1C,0,0,95,-
Cc1[nH]c2ccccc2c1C(=O)COC(=O)c1ccc([N+](=O)[O-])s1,0,0,98,0
CCCC(=O)Oc1ccccc1C1SCc2cc(C)c(C)cc2CS1,32,0,0,0
CCC(C)(C)C1CCC(=NNC(=S)Nc2cccnc2)CC1 (centres undefined),0,0,0,0
FC(F)(F)c1cc(-c2ccccc2)nc(NCC2CCCO2)n1 (centres undefined),0,0,0,0
COC(=O)c1ccccc1NC(=O)c1ccc(COc2ccc(C)c(C)c2)o1,48,0,0,-
O=C(Nc1ccc(OC(F)F)cc1)Nc1cccc(C(F)(F)F)c1,0,0,83,-
O=[N+]([O-])c1cccc(-c2csc(N/N=C/c3cccc(O)c3)n2)c1,0,0,84,0
SMILES,Arbovirus inh,PERK inh,WT yeast gro inh,ROMK primary
Cc1ccc2nc(-c3ccccc3)c(CN3CCSCC3)n2c1,0,0,0,0
CN1C=CC=C/C1=C1/N=C(c2ccccc2)OC1=O,0,0,0,0
Cn1c(NCCCO)nc2c(c1=O)C1(CCCCC1)Cc1ccccc1-2,0,0,60,0
N#Cc1cnn(-c2nc3sc4c(c3c(=O)[nH]2)CCCC4)c1N,0,0,0,-
CN(C(=O)c1cccc(COc2ccc(Cl)cc2Cl)c1)c1ccccc1,0,0,77,0
CCCOc1ccc(-c2nc(C#N)c(N3CCC(C(N)=O)CC3)o2)cc1,0,0,94,-
O=C(C1CCN(Cc2cn[nH]c2-c2ccc(F)cc2F)CC1)N1CCOCC1,0,0,0,0
c1ccc(-c2nnc(-c3ccccn3)c(-c3ccccn3)n2)nc1,-,0,-,-
CCOC(=O)N1CCC(NC(=O)c2cc(-c3ccc(F)cc3)[nH]c2C)CC1,0,0,67,0
Oc1ccc(-c2nnc(-c3ccccc3)c(-c3ccccc3)n2)cc1,0,0,0,-
COc1cccc2c1C(=O)c1c(O)c3c(c(O)c1C2=O)C[C@@](O)(C(C)=O)C[C@@H]3O[C@H]1C[C@H](N)[C@H](O)[C@H](C)O1,0,0,67,-
CC(=O)N(C(C)=O)S(=O)(=O)c1ccc(N=NN2CCOCC2)cc1,0,0,0,-
Cc1ccc([N+](=O)[O-])cc1N=C(c1cccc([N+](=O)[O-])c1)N1CCOCC1,0,9.5,0,-
COc1ccc(CCNC(=O)CN2CCN(c3cccc(C(F)(F)F)c3)CC2)cc1,0,0,0,0
Cn1cccc1Cc1nnc(SCC(=O)NC2CCCCC2)n1CCc1ccccc1,0,0,0,-
CCOC(=O)c1ccc(NC(=S)N2CCSC2c2ccc(Cl)cc2)cc1 (centres undefined),0,0,60,-
NC(=O)CC1NC(=O)c2cc([N+](=O)[O-])cc(I)c2OCCC(C(N)=O)NC(=O)[C@@H]2CCCN2C1=O (some centres undefined),0,0,0,0
